Reference: PubChem BioAssay (NCATS)
Results filed as inconclusive are left out. Calls of active or inactive are those of the source. Calls come from the whole dose curve; as a rule, active = well fitted inhibition curve with a large enough effect; inconclusive = small, poorly fitted or top-dose-only effect; inactive = flat fitted curve, though single readings scatter. *1 amine or outer side, *2 acyl side, *3 side chain or, on linkers, in order; H or OH if unused. Where a SMILES comes first, the peptide text is derived from it. Bridges are numbered along the chain shown (N, C = ends). [ ]: non-standard residue; d: D form. The star is where a group is joined. ξ: configuration not given here. X10 = NC1=NCCC(C(N[*:1])C(=O)[*:2])N1; ΔAla(3-NHCONH2) = NC(=O)NC=C(N)C(=O)O; ξβ3hOrn = NCCCC(N)CC(=O)*; Dap = NC[CH](N)C(=O)O

Experiments:
[1] = tested on: NIH3T3; assay: Cytotoxic Profiling of Annotated Libraries Using Quantitative High-Throughput Screening (AID 1296008); settings: Five cell lines viability, CellTiter-Glo ATP luminescence, 48-72 h; max response: stronger effect = lower value
Method in brief: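 Cytotoxicity was measured as CellTiter-Glo ATP luminescence, read after 10 min at room temperature. Compound treatment of the cells lasted 48 or 72 hr at 37 degrees Celsius in a qHTS format.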

[2] = tested on: MCC-13; assay: qHTS assay to identify novel small-molecules to repurpose for Merkel cell carcinoma treatment (AID 1296009); settings: MCC and control cell lines, CellTiter-Glo viability, 72 h; series mostly up to 46 µM
Method in brief: (§1)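 After compound transfer in DMSO, plates were kept 72 hr at 37 degree celsius. Luminescent ATP signal from CellTiter-Glo served as viability measure, normalized against DMSO and no-cell controls.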

[3] = tested on: MCC-26; assay: as above; settings: MCC and control cell lines, CellTiter-Glo viability, 72 h; series mostly up to 46 µM
Method in brief: as §1

[4] = tested on: MKL-1; assay: as above; settings: MCC and control cell lines, CellTiter-Glo viability, 72 h; series mostly up to 46 µM
Method in brief: as §1

[5] = tested on: MKL-2; assay: as above; settings: MCC and control cell lines, CellTiter-Glo viability, 72 h; series mostly up to 46 µM
Method in brief: as §1

[6] = tested on: UISO; assay: as above; settings: MCC and control cell lines, CellTiter-Glo viability, 72 h; series mostly up to 46 µM
Method in brief: as §1

[7] = tested on: WaGa; assay: as above; settings: MCC and control cell lines, CellTiter-Glo viability, 72 h; series mostly up to 46 µM
Method in brief: as §1

[8] = tested on: NIH3T3; assay: as above; settings: MCC and control cell lines, CellTiter-Glo viability, 72 h; at 44.8 µM (top of the series) unless noted
Method in brief: as §1
% is set by controls: 0 for no effect and ±100 for the full control effect; potency is the fitted concentration of half-maximal effect.
Note: nearly all actives have a fitted effect of over 60% in size.

O=C(CCCl)NCCc1ccccc1
inactive: max response [1] -1.58% | Potency [2] | Potency [3] | Potency [4] | Potency [5] | Potency [6] | Potency [7]

C[C@@H]1C[C@H]2[C@@H]3CCC4=CC(=O)C=C[C@]4(C)[C@@]3(F)[C@@H](O)C[C@]2(C)[C@@]1(O)C(=O)COC(=O)c1ccncc1
inactive: max response [1] -6.36% | Potency [2] | Potency [3] | Potency [4] | Potency [5] | Potency [6] | Potency [7]

CC(C)NCCCC1(C(N)=O)c2ccccc2-c2ccccc21
inactive: max response [1] -1.37% | Potency [2] | Potency [3] | Potency [4] | Potency [5] | Potency [6] | Potency [7]

Fc1ccc(C(c2ccc(F)cc2)N2CCNCC2)cc1
inactive: max response [1] -2.81% | Potency [2] | Potency [3] | Potency [4] | Potency [5] | Potency [6] | Potency [7]

C/C(=C1\CCOC(=O)S1)N(C=O)Cc1cnc(C)nc1N
inactive: max response [1] 0.237% | Potency [2] | Potency [3] | Potency [4] | Potency [5] | Potency [6] | Potency [7]

CC(C)(Oc1ccc(Cl)cc1)C(=O)OCCCOC(=O)C(C)(C)Oc1ccc(Cl)cc1
inactive: max response [1] 1.4% | Potency [2] | Potency [3] | Potency [4] | Potency [6] | Potency [7]

Cc1ccccc1C(=O)N1CC/C(=N\OS(=O)(=O)O)c2ccc(Cl)cc21
inactive: max response [1] -8.25% | Potency [2] | Potency [3] | Potency [4] | Potency [5] | Potency [6] | Potency [7]

CC1(C)O[C@@H]2C[C@H]3[C@@H]4CCC5=CC(=O)C=C[C@]5(C)[C@@]4(F)[C@@H](O)C[C@]3(C)[C@]2(C(=O)CO)O1
inactive: max response [1] -1.75% | Potency [2] | Potency [3] | Potency [4] | Potency [5] | Potency [6] | Potency [7]

C[C@H]1NCc2cc(-c3ccc4c(=O)c(C(=O)O)cn(C5CC5)c4c3OC(F)F)ccc21
inactive: max response [1] 3.52% | Potency [2] | Potency [3] | Potency [4] | Potency [5] | Potency [6] | Potency [7]

O=[N+]([O-])c1cncn1CCN1CCOCC1
inactive: max response [1] 2.27% | Potency [2] | Potency [3] | Potency [4] | Potency [5] | Potency [6] | Potency [7]

O=C(CS(=O)Cc1ccco1)NC/C=C\COc1cc(CN2CCCCC2)ccn1 (stereo not given)
inactive: max response [1] -2.51% | Potency [2] | Potency [3] | Potency [4] | Potency [5] | Potency [6] | Potency [7]

Cc1nc2n(c(=O)c1CCN1CCC(C(=O)c3ccc(F)cc3)CC1)CCS2
inactive: max response [1] -4.75% | Potency [2] | Potency [3] | Potency [4] | Potency [6]

CCOC(=O)C(=O)c1csc(NC=O)n1
inactive: max response [1] 0.793% | Potency [2] | Potency [3] | Potency [4] | Potency [5] | Potency [6] | Potency [7]

COC(=O)C1=C(C)NC(COC(N)=O)=C(C(=O)OC(C)C)C1c1cccc(Cl)c1Cl (stereo not given)
active: Potency [1] 15 µM
inactive: Potency [2] | Potency [3] | Potency [4] | Potency [6]

Cc1c(C)c2c(c(C)c1OC(=O)CCC(=O)OCCO)CC[C@@](C)(CCC[C@H](C)CCC[C@H](C)CCCC(C)C)O2
inactive: max response [1] -19.3% | Potency [2] | Potency [3] | Potency [4] | Potency [5] | Potency [6] | Potency [7]

OC(CCCN1CCCCC1)(c1ccccc1)c1ccccc1
inactive: max response [1] -14.5% | Potency [2] | Potency [3] | Potency [4] | Potency [5] | Potency [6] | Potency [7]

CC(=O)/C=C/C=C1/C2CCC(C2)C1(C)C (stereo not given)
inactive: max response [1] -0.501% | Potency [2] | Potency [3] | Potency [4] | Potency [6]

NCCCC(N)CC(=O)NCC1NC(=O)C(CO)NC(=O)C(N)CNC(=O)C(C2CCN=C(N)N2)NC(=O)C(=CNC(N)=O)NC1=O (stereo not drawn) (H-[Dap]S[Dap](ξβ3hOrn)[ΔAla(3-NHCONH2)][X10]; lactam 1-C; configuration not given here)
inactive: max response [1] -5.75% | activity change, negative = cytotoxicity [2] 7.39% [at 0.597 µM] | activity change, negative = cytotoxicity [3] 12.9% [at 0.597 µM] | activity change, negative = cytotoxicity [4] 3.4% [at 0.597 µM] | activity change, negative = cytotoxicity [5] 1.36% [at 0.597 µM] | activity change, negative = cytotoxicity [6] 24.3% [at 0.597 µM] | activity change, negative = cytotoxicity [7] 13.5% [at 0.597 µM]

CN(C)C(=O)CNC(=O)Cc1ccccc1
inactive: max response [1] -5.07% | Potency [2] | Potency [3] | Potency [4] | Potency [5] | Potency [6] | Potency [7]

CC(C)(C)C(O)/C=C/c1ccc2c(c1)OCO2 (stereo not given)
inactive: max response [1] -4.85% | Potency [2] | Potency [3] | Potency [4] | Potency [5] | Potency [6] | Potency [7]

N[C@@H](Cc1cc(I)c(O)c(I)c1)C(=O)O
inactive: max response [1] -12.4% | Potency [2] | Potency [3] | Potency [4] | Potency [5] | Potency [6] | Potency [7]

[O-][n+]1cccc(/C(Cl)=N/OC[C@@H](O)CN2CCCCC2)c1
inactive: max response [1] 0.672% | Potency [2] | Potency [3] | Potency [4] | Potency [5] | Potency [6] | Potency [7]

Brc1ccc([C@H]2CN3CCSC3=N2)cc1
inactive: outcome [1] | outcome [8]

O=C(NO)c1ccccc1
active: Potency [7] 32.6 µM
inactive: max response [1] -4.92% | Potency [2] | Potency [3] | Potency [4] | Potency [6]
